What was measured:
Settings in all cases: concentration: 1 μM, replicates: in singlicate; n = 1
CSK = tested on: CSK
CSNK1A1L = tested on: CSNK1A1L
CSNK1A1 = tested on: CSNK1A1
CSNK1D = tested on: CSNK1D
CSNK1E = tested on: CSNK1E
CSNK1G1 = tested on: CSNK1G1
CSNK1G2 = tested on: CSNK1G2
CSNK1G3 = tested on: CSNK1G3
CSNK2A1 = tested on: CSNK2A1
CSNK2A2 = tested on: CSNK2A2
CTK = tested on: T1, CTK
T1 construct: gene MATK

DAPK1 = tested on: DAPK1
DAPK2 = tested on: DAPK2
DAPK3 = tested on: DAPK3
DCAMKL1 = tested on: T2, DCAMKL1
T2 construct: gene DCLK1

DCAMKL2 = tested on: T3, DCAMKL2
T3 construct: gene DCLK2

DCAMKL3 = tested on: T4, DCAMKL3
T4 construct: gene DCLK3

DDR1 = tested on: DDR1
DDR2 = tested on: DDR2
DLK = tested on: T5, DLK
T5 construct: gene MAP3K12
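Also: KINOMEscan kinase panel screen.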

SMILES	%Inh (CSK)	%Inh (CSNK1A1L)	%Inh (CSNK1A1)	%Inh (CSNK1D)	%Inh (CSNK1E)	%Inh (CSNK1G1)	%Inh (CSNK1G2)	%Inh (CSNK1G3)	%Inh (CSNK2A1)	%Inh (CSNK2A2)	%Inh (CTK)	%Inh (DAPK1)	%Inh (DAPK2)	%Inh (DAPK3)	%Inh (DCAMKL1)	%Inh (DCAMKL2)	%Inh (DCAMKL3)	%Inh (DDR1)	%Inh (DDR2)	%Inh (DLK)
COc1ccc(CSc2nnc(-c3ccc4c(c3)CCO4)o2)cc1	0%	3%	0%	0%	0%	0%	0%	0%	0%	0%	0%	0%	18%	0%	0%	0%	0%	0%	15%	0%
CCCCc1nn2ncccc2c1-c1ccnc(NC2CC2)n1 [GW684374]	2%	0%	18%	90.1%	92.4%	0%	0%	25%	0%	5%	0%	20%	0%	12%	0%	0%	0%	67%	23%	35%
COc1ccc(CSc2nnc(-c3ccc4ncsc4c3)o2)cc1C(F)(F)F	0%	0%	0%	0%	0%	0%	0%	0%	0%	2%	5%	10%	4%	0%	9%	0%	0%	14%	12%	0%
Fc1ccc(-c2nc[nH]c2-c2ccncc2)cc1 [SB-217360]	6%	24%	93.3%	91.9%	97.7%	5%	0%	5%	0%	0%	31%	0%	0%	8%	29%	0%	0%	9%	34%	0%
CCn1c(-c2c(N)noc2C)nc2cnccc21 [SB-737856]	0%	18%	0%	13%	11%	8%	0%	9%	0%	0%	14%	0%	0%	0%	5%	30%	0%	0%	0%	41%
O=C1NC(=O)C(c2ccc(Cl)cc2)=C1Nc1ccc(O)cc1 [SB-340867]	0%	2%	0%	0%	0%	0%	0%	32%	0%	0%	0%	0%	0%	0%	0%	0%	0%	0%	0%	0%
Cl.Cl.Cl.N#Cc1ccc(CCNc2nccc(-c3cccc(CN4CCNCC4)c3)n2)cc1 [GSK2137462]	15%	2%	0%	23%	55%	13%	0%	14%	20%	30%	2%	28%	19%	75%	14%	0%	0%	0%	0%	0%
COc1ccc(Nc2nccc(-c3ccc(NC(=O)c4cc5cc(F)ccc5[nH]4)cc3)n2)cc1 [GSK1229496]	0%	0%	0%	0%	21%	0%	0%	17%	0%	0%	0%	55%	5%	1%	11%	0%	0%	63%	26%	36%
Cc1nccc(-c2c(-c3ccc(F)cc3)ncn2CCCN2CCOCC2)n1.Cl [SB-282975]	0%	21%	51%	95.6%	88%	4%	6%	2%	1%	9%	0%	0%	99.3%	0%	0%	2%	3%	0%	0%	0%
COC(=O)C(Cc1ccccc1)NC(=O)NC1CCN(c2ccnc(Nc3ccc(F)cc3)n2)C1 (centres unmarked) [GSK1379714]	0%	2%	5%	7%	7%	0%	13%	11%	0%	14%	0%	25%	12%	28%	7%	0%	8%	75%	47%	48%
